Laboratory results as given in paper PMC7862700, “An all-to-all approach to the identification of sequence-specific readers for epigenetic DNA modifications on cytosine”.

Tests used:
Test in all cases: DAPPL (digital affinity profiling via proximity ligation, sequencing); 10 mM Tris-HCl pH 7.5, 50 mM NaCl, 1 mM DTT, 4% glycerol, room temperature, 30 min; GST-TFs on glutathione beads, 16-mer random dsDNA library, 0.1% formaldehyde crosslink after washing; high values mean tight binding
FLI1 = molecular target: T1, FLI1 (Homo sapiens, UniProt Q01543 1-452); conditions: protein: recombinant; tags: N-terminal GST; dsDNA, one strand shown
T1 sequence: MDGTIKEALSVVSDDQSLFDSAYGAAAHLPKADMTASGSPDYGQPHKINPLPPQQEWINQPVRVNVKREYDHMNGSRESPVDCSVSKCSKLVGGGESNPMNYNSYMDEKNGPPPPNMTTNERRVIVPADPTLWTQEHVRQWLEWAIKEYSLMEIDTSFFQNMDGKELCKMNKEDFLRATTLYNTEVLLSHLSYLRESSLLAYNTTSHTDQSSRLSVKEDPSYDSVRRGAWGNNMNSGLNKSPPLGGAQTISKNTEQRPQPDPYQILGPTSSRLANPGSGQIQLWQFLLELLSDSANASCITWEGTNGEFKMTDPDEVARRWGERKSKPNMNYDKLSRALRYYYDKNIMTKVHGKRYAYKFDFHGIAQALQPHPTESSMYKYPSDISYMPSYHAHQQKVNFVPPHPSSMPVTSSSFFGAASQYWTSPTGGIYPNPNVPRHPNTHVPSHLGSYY
How it was run: (§1)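 Binding signal is each hexamer's read frequency for a factor divided by its frequency in the tag-only sample. The factors were GST-fused human transcription factors from yeast, captured on glutathione beads, DNA-barcoded and pooled with that sample. Pools were incubated with 200 nmole of a random double-stranded 16-mer DNA library in Tris/NaCl/DTT/glycerol buffer at room temperature for 30 min, then washed, crosslinked with 0.1% formaldehyde, proximity-ligated with BsaI/T4 ligase (1 h, 37 °C), PCR-amplified and sequenced on an Illumina NextSeq500.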

ELK1 = molecular target: T2, ELK1 (Homo sapiens, UniProt P19419 1-428); conditions: protein: recombinant; tags: N-terminal GST; dsDNA, one strand shown
T2 sequence: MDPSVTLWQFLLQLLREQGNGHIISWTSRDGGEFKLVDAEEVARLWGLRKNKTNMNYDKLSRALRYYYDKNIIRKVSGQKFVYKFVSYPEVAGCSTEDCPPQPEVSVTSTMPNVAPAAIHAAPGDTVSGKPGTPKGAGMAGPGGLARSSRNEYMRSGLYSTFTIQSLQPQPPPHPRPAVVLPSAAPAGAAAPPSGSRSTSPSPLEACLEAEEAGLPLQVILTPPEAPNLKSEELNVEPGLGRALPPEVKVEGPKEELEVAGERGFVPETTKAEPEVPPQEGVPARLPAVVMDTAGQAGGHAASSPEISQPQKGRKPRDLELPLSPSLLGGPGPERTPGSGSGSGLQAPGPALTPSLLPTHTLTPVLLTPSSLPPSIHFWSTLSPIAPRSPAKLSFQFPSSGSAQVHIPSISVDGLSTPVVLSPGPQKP
How it was run: as §1

GABPA = molecular target: T3, GABPA (Homo sapiens, UniProt Q06546 1-454); conditions: protein: recombinant; tags: N-terminal GST; dsDNA, one strand shown
T3 sequence: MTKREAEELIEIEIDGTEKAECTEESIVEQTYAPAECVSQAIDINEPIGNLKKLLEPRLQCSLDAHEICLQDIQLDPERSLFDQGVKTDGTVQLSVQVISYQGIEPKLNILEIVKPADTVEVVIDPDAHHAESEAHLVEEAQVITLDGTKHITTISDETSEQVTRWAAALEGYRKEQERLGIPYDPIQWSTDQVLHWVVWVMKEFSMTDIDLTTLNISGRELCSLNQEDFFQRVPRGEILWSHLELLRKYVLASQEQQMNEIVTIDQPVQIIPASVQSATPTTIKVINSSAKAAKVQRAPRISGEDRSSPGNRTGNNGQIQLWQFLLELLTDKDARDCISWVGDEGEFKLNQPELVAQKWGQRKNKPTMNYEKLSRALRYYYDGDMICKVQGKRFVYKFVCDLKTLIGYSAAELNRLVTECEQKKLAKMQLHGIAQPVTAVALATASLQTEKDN
How it was run: as §1

ERG = molecular target: T4, ERG (Homo sapiens, UniProt P11308 1-479); conditions: protein: recombinant; tags: N-terminal GST; dsDNA, one strand shown
T4 sequence: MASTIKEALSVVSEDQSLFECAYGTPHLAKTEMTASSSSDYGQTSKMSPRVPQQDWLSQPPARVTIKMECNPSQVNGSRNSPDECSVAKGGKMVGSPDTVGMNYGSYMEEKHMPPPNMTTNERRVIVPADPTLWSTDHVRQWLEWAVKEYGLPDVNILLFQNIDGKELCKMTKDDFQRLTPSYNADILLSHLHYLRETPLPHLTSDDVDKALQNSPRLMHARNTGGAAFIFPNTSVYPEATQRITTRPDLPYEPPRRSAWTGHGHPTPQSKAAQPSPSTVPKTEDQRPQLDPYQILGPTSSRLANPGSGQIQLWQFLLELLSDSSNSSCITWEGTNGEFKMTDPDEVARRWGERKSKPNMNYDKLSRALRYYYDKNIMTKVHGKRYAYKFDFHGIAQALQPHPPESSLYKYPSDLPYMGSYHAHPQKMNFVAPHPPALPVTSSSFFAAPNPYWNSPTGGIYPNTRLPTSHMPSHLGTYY
How it was run: as §1

ELF1 = ELF1 (Homo sapiens, UniProt P32519 1-619); conditions: protein: recombinant; tags: N-terminal GST; dsDNA, one strand shown
How it was run: as §1

EHF = molecular target: T5, EHF (Homo sapiens, UniProt Q9NZC4 1-300); conditions: protein: recombinant; tags: N-terminal GST; dsDNA, one strand shown
T5 sequence: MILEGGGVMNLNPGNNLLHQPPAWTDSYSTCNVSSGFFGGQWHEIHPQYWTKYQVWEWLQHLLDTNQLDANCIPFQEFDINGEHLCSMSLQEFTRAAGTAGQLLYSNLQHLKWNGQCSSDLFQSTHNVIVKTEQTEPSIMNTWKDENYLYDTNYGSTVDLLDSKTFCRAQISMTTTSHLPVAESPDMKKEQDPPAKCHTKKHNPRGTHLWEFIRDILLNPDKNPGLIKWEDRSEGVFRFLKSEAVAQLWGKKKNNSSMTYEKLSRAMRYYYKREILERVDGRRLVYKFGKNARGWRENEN
How it was run: as §1

SPI1 = SPI1 (Homo sapiens, UniProt P17947 1-270); conditions: protein: recombinant; tags: N-terminal GST; dsDNA, one strand shown
How it was run: as §1

SPIB = SPIB (Homo sapiens, UniProt Q01892 1-262); conditions: protein: recombinant; tags: N-terminal GST; dsDNA, one strand shown
How it was run: as §1

ELK3 = molecular target: T6, ELK3 (Homo sapiens, UniProt P41970 1-407); conditions: protein: recombinant; tags: N-terminal GST; dsDNA, one strand shown
T6 sequence: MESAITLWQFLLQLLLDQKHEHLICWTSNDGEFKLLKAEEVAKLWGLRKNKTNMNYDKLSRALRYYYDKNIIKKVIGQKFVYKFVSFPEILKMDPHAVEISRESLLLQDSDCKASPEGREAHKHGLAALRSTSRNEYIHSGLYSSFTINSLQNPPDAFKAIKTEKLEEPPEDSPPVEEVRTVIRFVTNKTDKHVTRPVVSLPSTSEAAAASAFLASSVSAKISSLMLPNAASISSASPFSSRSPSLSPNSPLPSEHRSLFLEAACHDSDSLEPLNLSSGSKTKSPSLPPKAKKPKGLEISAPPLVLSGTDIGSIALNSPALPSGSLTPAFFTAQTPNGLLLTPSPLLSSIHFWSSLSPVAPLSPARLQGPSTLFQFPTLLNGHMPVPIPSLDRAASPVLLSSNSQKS
How it was run: as §1

FEV = molecular target: T7, FEV (Homo sapiens, UniProt Q99581 1-238); conditions: protein: recombinant; tags: N-terminal GST; dsDNA, one strand shown
T7 sequence: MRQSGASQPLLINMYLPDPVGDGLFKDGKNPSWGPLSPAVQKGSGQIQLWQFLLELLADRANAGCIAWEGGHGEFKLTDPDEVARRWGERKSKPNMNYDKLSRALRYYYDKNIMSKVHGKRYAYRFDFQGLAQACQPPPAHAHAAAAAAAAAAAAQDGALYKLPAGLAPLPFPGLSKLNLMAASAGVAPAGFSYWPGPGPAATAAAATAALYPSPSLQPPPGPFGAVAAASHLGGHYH
How it was run: as §1

ETV5 = ETV5 (Homo sapiens, UniProt P41161 1-510); conditions: protein: recombinant; tags: N-terminal GST; dsDNA, one strand shown
How it was run: as §1

HSF1 = HSF1 (Homo sapiens, UniProt Q00613 1-529); conditions: protein: recombinant; tags: N-terminal GST; chain copies: 3; dsDNA, one strand shown
How it was run: as §1

SPIC = molecular target: T8, SPIC (Homo sapiens, UniProt Q8N5J4 1-248); conditions: protein: recombinant; tags: N-terminal GST; dsDNA, one strand shown
T8 sequence: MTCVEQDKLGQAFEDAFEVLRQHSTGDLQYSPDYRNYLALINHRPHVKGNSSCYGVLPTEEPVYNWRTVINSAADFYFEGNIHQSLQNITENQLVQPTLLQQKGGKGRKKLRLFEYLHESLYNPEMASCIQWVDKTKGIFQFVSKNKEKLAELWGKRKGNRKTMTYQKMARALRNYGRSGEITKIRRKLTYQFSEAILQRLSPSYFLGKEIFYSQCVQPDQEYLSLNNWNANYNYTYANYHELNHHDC
How it was run: as §1

ELF4 = ELF4 (Homo sapiens, UniProt Q99607 1-663); conditions: protein: recombinant; tags: N-terminal GST; dsDNA, one strand shown
How it was run: as §1

ELK4 = molecular target: T9, ELK4 (Homo sapiens, UniProt P28324-2 1-405); conditions: protein: recombinant; tags: N-terminal GST; dsDNA, one strand shown
T9 sequence: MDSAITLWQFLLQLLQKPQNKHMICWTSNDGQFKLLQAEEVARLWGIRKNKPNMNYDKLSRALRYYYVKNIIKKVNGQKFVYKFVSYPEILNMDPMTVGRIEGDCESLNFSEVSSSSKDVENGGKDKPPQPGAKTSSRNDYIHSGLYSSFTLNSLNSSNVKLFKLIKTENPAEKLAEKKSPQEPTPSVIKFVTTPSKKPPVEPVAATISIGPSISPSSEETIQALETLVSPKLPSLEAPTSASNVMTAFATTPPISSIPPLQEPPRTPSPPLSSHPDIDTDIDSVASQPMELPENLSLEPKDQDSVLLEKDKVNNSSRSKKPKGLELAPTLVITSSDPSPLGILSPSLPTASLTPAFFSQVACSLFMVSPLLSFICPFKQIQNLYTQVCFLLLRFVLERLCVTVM
How it was run: as §1

ETV2 = molecular target: T10, ETV2 (Homo sapiens, UniProt O00321 1-342); conditions: protein: recombinant; tags: N-terminal GST; dsDNA, one strand shown
T10 sequence: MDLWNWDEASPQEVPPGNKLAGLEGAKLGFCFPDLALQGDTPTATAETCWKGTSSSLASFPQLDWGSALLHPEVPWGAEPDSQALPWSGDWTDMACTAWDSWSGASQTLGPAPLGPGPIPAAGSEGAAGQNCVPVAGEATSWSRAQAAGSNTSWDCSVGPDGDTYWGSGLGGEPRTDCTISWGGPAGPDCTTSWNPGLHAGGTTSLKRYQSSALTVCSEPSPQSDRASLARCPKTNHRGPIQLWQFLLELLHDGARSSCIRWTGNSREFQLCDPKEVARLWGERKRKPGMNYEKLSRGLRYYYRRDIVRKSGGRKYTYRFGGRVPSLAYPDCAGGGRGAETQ
How it was run: as §1

ELF3 = molecular target: T11, ELF3 (Homo sapiens, UniProt P78545 1-371); conditions: protein: recombinant; tags: N-terminal GST; dsDNA, one strand shown
T11 sequence: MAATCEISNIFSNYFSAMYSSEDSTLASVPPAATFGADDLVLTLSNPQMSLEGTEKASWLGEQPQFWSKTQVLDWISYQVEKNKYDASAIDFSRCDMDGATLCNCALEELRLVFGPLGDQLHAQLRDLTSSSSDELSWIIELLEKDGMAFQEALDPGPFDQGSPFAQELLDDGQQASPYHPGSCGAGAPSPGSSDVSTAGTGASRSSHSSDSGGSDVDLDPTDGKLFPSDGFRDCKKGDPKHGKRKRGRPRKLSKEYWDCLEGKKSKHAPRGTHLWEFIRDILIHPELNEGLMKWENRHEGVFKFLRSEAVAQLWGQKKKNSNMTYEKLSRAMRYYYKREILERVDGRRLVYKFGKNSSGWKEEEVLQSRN
How it was run: as §1

CRX = CRX (Homo sapiens, UniProt O43186 1-299); conditions: protein: recombinant; tags: N-terminal GST; dsDNA, one strand shown
How it was run: as §1

ETV1 = ETV1 (Homo sapiens, UniProt P50549 1-477); conditions: protein: recombinant; tags: N-terminal GST; dsDNA, one strand shown
How it was run: as §1

Sequence of ETV5 (P41161 whole entry): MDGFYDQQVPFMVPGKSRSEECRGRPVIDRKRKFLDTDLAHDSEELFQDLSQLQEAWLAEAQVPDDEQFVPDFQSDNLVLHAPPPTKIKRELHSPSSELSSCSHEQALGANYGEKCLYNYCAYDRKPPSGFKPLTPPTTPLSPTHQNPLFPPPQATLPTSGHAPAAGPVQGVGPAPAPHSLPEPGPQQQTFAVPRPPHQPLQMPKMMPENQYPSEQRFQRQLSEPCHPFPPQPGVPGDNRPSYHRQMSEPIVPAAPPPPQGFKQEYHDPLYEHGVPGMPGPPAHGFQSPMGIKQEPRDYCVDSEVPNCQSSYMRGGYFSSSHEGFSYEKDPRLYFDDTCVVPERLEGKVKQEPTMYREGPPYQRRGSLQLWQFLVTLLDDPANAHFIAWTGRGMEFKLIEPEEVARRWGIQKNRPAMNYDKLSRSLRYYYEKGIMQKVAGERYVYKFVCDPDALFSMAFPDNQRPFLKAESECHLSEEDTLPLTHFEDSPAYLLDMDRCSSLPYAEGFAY
Sequence of ELF1 (P32519 whole entry): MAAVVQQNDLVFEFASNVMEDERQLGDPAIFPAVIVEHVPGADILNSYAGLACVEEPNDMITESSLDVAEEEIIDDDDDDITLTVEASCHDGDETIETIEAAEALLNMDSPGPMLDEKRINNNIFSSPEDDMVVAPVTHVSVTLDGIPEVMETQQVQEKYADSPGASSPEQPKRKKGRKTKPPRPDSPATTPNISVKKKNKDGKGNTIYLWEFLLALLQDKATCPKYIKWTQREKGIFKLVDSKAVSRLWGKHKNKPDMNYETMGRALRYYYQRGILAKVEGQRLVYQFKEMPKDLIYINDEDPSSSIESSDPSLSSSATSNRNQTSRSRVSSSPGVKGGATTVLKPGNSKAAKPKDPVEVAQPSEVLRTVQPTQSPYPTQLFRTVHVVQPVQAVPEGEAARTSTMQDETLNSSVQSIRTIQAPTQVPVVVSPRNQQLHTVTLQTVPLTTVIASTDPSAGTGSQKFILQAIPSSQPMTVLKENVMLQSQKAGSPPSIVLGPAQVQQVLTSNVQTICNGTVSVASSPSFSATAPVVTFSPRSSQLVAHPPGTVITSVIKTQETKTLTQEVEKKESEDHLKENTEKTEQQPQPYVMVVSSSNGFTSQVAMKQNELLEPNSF
Sequence of ELF4 (Q99607 whole entry): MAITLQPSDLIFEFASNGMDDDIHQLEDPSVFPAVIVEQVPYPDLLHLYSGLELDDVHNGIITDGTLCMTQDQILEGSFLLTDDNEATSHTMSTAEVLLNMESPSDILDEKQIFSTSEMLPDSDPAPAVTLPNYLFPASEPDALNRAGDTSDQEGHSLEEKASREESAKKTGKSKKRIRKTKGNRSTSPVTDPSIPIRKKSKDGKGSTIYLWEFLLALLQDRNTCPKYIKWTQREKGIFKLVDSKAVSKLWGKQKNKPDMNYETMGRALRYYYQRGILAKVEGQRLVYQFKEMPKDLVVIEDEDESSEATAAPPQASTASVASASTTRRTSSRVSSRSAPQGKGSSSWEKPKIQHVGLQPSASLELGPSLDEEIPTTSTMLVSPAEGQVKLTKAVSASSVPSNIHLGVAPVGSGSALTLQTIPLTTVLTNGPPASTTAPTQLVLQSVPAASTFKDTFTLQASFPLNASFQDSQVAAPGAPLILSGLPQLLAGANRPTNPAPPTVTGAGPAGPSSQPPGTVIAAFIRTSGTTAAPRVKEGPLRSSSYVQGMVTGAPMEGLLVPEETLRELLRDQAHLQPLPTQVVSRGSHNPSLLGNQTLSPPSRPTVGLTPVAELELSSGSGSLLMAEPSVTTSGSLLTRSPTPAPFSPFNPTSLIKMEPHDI
Sequence of ETV1 (P50549 whole entry): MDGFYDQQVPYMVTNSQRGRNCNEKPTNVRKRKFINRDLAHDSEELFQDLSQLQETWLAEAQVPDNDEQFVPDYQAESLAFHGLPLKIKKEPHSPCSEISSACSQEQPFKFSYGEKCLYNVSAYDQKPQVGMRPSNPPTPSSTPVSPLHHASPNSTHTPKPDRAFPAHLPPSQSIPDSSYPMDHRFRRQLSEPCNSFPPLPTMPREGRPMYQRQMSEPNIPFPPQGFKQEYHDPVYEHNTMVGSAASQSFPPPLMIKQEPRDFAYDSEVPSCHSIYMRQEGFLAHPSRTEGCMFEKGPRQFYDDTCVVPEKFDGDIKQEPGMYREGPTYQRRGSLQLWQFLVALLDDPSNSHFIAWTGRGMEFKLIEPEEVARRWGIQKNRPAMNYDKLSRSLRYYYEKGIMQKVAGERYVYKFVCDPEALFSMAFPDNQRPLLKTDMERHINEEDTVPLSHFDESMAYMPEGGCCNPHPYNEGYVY
Sequence of SPIB (Q01892 whole entry): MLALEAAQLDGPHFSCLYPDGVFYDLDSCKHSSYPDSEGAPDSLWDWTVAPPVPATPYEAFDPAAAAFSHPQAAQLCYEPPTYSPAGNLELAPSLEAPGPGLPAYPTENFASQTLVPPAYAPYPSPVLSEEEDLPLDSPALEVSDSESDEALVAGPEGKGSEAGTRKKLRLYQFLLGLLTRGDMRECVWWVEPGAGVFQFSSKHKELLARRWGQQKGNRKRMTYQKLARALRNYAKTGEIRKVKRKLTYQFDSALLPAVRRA
Sequence of CRX (O43186 whole entry): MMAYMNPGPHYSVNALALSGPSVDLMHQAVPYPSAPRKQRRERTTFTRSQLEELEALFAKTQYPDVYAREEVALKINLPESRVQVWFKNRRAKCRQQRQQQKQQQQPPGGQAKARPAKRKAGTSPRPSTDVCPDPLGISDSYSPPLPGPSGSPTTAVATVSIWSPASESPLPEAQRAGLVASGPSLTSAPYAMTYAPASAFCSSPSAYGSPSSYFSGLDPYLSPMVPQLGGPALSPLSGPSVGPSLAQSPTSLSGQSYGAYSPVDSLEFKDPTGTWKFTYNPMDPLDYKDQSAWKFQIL
Sequence of HSF1 (Q00613 whole entry): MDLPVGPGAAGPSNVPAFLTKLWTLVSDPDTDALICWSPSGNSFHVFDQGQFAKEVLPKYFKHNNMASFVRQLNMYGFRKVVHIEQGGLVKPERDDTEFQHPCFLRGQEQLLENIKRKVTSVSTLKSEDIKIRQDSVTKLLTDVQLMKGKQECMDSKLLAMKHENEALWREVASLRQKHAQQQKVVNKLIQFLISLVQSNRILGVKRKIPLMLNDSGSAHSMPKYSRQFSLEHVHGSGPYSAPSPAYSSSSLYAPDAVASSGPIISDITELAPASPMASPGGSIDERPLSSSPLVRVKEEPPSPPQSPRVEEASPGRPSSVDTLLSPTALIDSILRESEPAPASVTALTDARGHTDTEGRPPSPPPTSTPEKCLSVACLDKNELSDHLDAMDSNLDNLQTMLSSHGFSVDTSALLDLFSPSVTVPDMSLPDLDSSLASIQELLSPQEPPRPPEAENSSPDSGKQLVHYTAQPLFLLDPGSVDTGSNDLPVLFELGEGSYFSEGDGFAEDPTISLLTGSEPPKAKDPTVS

CCATCT
binding signal (FLI1): 1.3 fold enrichment (6-mer frequency, TF over GST control) | binding signal (ELK1): 1.44 fold enrichment (6-mer frequency, TF over GST control) | binding signal (GABPA): 1.32 fold enrichment (6-mer frequency, TF over GST control) | binding signal (ERG): 1.26 fold enrichment (6-mer frequency, TF over GST control) | binding signal (ELF1): 1.38 fold enrichment (6-mer frequency, TF over GST control) | binding signal (EHF): 1.33 fold enrichment (6-mer frequency, TF over GST control) | binding signal (SPI1): 1.21 fold enrichment (6-mer frequency, TF over GST control) | binding signal (SPIB): 1.28 fold enrichment (6-mer frequency, TF over GST control) | binding signal (ELK3): 1.28 fold enrichment (6-mer frequency, TF over GST control) | binding signal (FEV): 1.27 fold enrichment (6-mer frequency, TF over GST control) | binding signal (ETV5): 1.29 fold enrichment (6-mer frequency, TF over GST control) | binding signal (HSF1): 1.31 fold enrichment (6-mer frequency, TF over GST control) | binding signal (SPIC): 1.35 fold enrichment (6-mer frequency, TF over GST control) | binding signal (ELF4): 1.25 fold enrichment (6-mer frequency, TF over GST control) | binding signal (ELK4): 1.4 fold enrichment (6-mer frequency, TF over GST control) | binding signal (ETV2): 1.39 fold enrichment (6-mer frequency, TF over GST control) | binding signal (ELF3): 1.34 fold enrichment (6-mer frequency, TF over GST control) | binding signal (CRX): 1.28 fold enrichment (6-mer frequency, TF over GST control) | binding signal (ETV1): 1.34 fold enrichment (6-mer frequency, TF over GST control)
